Over roughly 33,000 sequences, “E-score (-0.5 to 0.5)” has its median near -0.054; the highest 2% begin near 0.35. Shown is part of a subset that was picked to be rich in the highest values.
target: T1, Stb5 (UniProt P38699); assay: PBM E-score (8-mer binding enrichment) (E-score (-0.5 to 0.5)); higher = stronger / more preferred TF binding; details: protein concentration: 200 nM; construct: GST-full length
T1 sequence: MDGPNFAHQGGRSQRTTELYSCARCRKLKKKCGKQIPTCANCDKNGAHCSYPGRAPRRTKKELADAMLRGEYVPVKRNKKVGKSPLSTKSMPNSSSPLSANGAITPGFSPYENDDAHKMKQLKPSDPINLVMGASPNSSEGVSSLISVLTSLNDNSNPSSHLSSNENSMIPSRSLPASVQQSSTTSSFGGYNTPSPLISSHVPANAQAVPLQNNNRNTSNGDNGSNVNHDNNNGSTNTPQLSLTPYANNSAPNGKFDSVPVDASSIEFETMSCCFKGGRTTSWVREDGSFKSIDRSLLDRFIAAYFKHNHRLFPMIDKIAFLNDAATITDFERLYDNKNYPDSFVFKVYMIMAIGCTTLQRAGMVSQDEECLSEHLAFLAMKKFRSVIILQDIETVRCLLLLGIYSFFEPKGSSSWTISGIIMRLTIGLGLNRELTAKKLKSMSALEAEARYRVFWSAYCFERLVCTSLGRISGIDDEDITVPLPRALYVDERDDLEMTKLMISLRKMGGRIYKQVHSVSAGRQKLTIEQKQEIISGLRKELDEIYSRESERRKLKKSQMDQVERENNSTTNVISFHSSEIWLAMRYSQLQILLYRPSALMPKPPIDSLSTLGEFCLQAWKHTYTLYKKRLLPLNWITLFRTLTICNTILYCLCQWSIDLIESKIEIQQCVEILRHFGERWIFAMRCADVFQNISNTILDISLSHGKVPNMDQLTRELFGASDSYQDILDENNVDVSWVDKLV
Protocol: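 Universal 'all 10-mer' protein binding microarrays (Agilent AMADID 015681) probed with GST-tagged S. cerevisiae TFs (full-length or DBD) made by in vitro transcription/translation (PURExpress), about 100-200 nM. Bound TF was detected with fluorescent anti-GST. Each ungapped 8-mer (which stands for itself and its reverse complement) is scored by the PBM enrichment score (E-score), a modified Wilcoxon-Mann-Whitney statistic from -0.5 to +0.5, computed with the Universal PBM Analysis Suite. Scale: above 0.35 generally sequence-specific binding.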

Sequence | PBM E-score
ATACTCCG | 0.371
CGGTGTGA | 0.441
ATCGCCAG | -0.0866
ACTCCCCA | -0.225
TATAGGCA | -0.262
CCGATGCG | 0.339
AATCCCCC | 0.127
GAGAGTGA | -0.349
ACACACCG | 0.372
ACAGCGTA | -0.0758
GGAACTAA | 0.373
AGACTTGG | -0.17
CCCGGGTC | 0.352
AGCCCGCC | 0.359
GTACCAAC | -0.00359
AACCATCG | 0.041
GACCGCAA | 0.248
CGTTAACC | 0.0895
TCGATCGA | -0.148
AAAGGTTG | -0.192
GCACCGGA | 0.338
ATCTTTTA | 0.034

Sequence | PBM E-score
GTTAGAAC | 0.0768
AATATCCC | 0.291
GCGGTGCA | 0.259
AAGACCGA | 0.414
AAATGCTA | -0.223
GTTCATCA | -0.136
CCCGATGA | 0.226
GGGGTGTA | 0.178
CGGGGTTC | 0.388
GGGTGGTA | -0.0756
CAGCCGCG | 0.0138
CGGCGGCA | 0.411
CCGCATTA | 0.243
GTTATCTA | -0.00767
ATCGGCAG | 0.219
ACGGGAAT | 0.371
ATCCGACC | 0.262
ATACCCCC | 0.351
GCGGCTAC | 0.192
GGGTCCCA | -0.0448
ACAGTAAT | -0.154
CCCCGAGG | 0.148

Sequence | PBM E-score
CACGGTGC | 0.306
AAGCCCGC | 0.443
GACGGTGA | 0.325
ACTCCGAA | 0.328
ATCAAAGA | -0.248
AACCGTCC | -0.0366
AGCTCCGG | 0.362
AACCGGTG | 0.306
GCACTCTA | -0.0909
ACCAGCGA | 0.0766
TCAAGTCA | -0.175
CGGGAGTA | 0.417
CCGGTGTC | 0.408
ATAAGGGC | 0.0814
TACTAGCA | -0.277
AGCGGGAG | 0.0448
GCCGGAAA | 0.187
CAGGCCGG | 0.11
CCGCGGAC | 0.362
ATAAACGA | 0.0369
CGGATCTA | 0.424
ATTCCGTG | 0.00715

Sequence | PBM E-score
AAGGTCCG | 0.442
GGTGATCA | 0.0514
GCGGCGGA | 0.333
AGGCTCTC | -0.369
GAGACCGC | 0.311
GGTTGGAC | -0.0385
CCGCTACA | 0.262
ACACCGAC | 0.466
CGGAGTCA | 0.391
ACGTTGAA | -0.0556
ATAAAAGA | 0.0611
GTCCGTTA | 0.355
ACCGACGA | 0.354
AACCTTCC | -0.135
ATACCGTG | 0.249
ACTCCGAC | 0.425
ATAACGCG | 0.0524
CCGGTGCC | 0.328
CTACATGC | -0.179
ACCCGCTC | 0.246
GTTAACCA | -0.181
GTCGGTGA | 0.374
